Test results from the supplement of paper PMC3898565.
± gives the uncertainty stated by the source.

Each molecule was assayed on U87 (assay: cell viability relative to vehicle control; higher = less growth inhibition (less active)). Conditions: 10 µM; 72 h.
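Further: viable cell number estimated from Alamar Blue fluorescence read at 560/90, part of a single-dose primary screen of an FDA-approved drug library.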

Compound | cell viability [%]
Cc1onc(-c2ccccc2)c1-c1ccc(S(N)(=O)=O)cc1 | 106.8 ± 0.6
CN1CC(=O)N2[C@H](c3ccc4c(c3)OCO4)c3[nH]c4ccccc4c3C[C@@H]2C1=O | 107 ± 1.3
CC(C)(C)NCC(O)c1ccc(O)c(CO)c1 (centres undefined) | 98.8 ± 8.3
Cc1cccc(CCN2CCC(C(=O)c3ccc(NS(C)(=O)=O)cc3)CC2)n1 | 102.6 ± 0.96
OCCOCCN1CCN(C2=Nc3ccccc3Sc3ccccc32)CC1 | 99.6 ± 2.8
CC(C)[C@H](N)C(=O)OCCOCn1cnc2c(=O)nc(N)[nH]c21 | 103 ± 1.8
C[C@H](N[C@@H](CCc1ccccc1)C(=O)O)C(=O)N1CCC[C@H]1C(=O)O | 98.3 ± 1.7
CC(C)NCC(O)c1ccc(NS(C)(=O)=O)cc1 (centres undefined) [Sotalol] | 101.7 ± 0.99
CCCCc1nc(Cl)c(CO)n1Cc1ccc(-c2ccccc2-c2nnn[nH]2)cc1 [LOSARTAN Potassium] | 107 ± 1.9
CCOC(=O)C1=C(C)NC(C)=C(C(=O)OC)C1c1cccc([N+](=O)[O-])c1 (centres undefined) | 98.9 ± 2.8
NNCCc1ccccc1 | 104.4 ± 0.9
NC1CCN(c2nc3c(cc2F)c(=O)c(C(=O)O)cn3-c2ccc(F)cc2F)C1 (centres undefined) | 98.01 ± 0.56
CNCC[C@H](Oc1cccc2ccccc12)c1cccs1 [Duloxetine] | 104 ± 1.9
CC(Oc1c(Cl)cccc1Cl)C1=NCCN1 (centres undefined) | 113 ± 11
COC1=C(OC)C(=O)C(CCCCCCCCCCO)=C(C)C1=O | 93.41 ± 0.38
COc1ccccc1N1CCN(CC(O)COc2cccc3ccccc23)CC1 (centres undefined) | 99.6 ± 1.9
CO[C@H]1/C=C/O[C@@]2(C)Oc3c(C)c(O)c4c(O)c(c5c(nc6cc(C)ccn65)c4c3C2=O)NC(=O)/C(C)=C\C=C\[C@H](C)[C@H](O)[C@@H](C)[C@@H](O)[C@@H](C)[C@H](OC(C)=O)[C@@H]1C | 96.1 ± 1.3
CCCCC(=O)N(Cc1ccc(-c2ccccc2-c2nnn[nH]2)cc1)[C@H](C(=O)O)C(C)C | 108 ± 3
CC(=O)CCCCn1cnc2c1c(=O)n(C)c(=O)n2C | 105 ± 1.2
CCOC(=O)[C@H](CCc1ccccc1)N[C@@H](C)C(=O)N1[C@H](C(=O)O)C[C@@H]2CCC[C@@H]21 | 101 ± 1.5
Oc1ccc(C2CNCCc3c2cc(O)c(O)c3Cl)cc1 (centres undefined) | 103 ± 2.8
CC(=O)OCC(=O)NCCCOc1cccc(CN2CCCCC2)c1 | 102 ± 1.4
CCOC(=O)c1ccc(OC(=O)CCCCCNC(=N)N)cc1 [Gabexate] | 98.6 ± 3.2
CCN(CC)C(=O)C1(c2ccccc2)CC1CN (centres undefined) [Milnacipran] | 102 ± 1.5
